Inconclusive results are not listed. Values without a mark were called inactive. Activity calls are given as the source filed them. Calls come from the whole dose curve; as a rule, active = well fitted cell-killing curve with a large enough effect in the repeat runs; inconclusive = weak or mixed curves; inactive = flat fitted curve, though single readings scatter.
Assay: qHTS RealTime-Glo MT Cell Viability Assay in HepG2 cells - 32 hour (AID 1224877); note: nearly all actives have a fitted effect of over 55% in size
Conditions: RealTime-Glo luminescence; series mostly up to 76.8 µM
Description: U.S. Tox21 Program National Center for Advancing Translational Sciences [NCATS] NIH Chemical Genomics Center [NCGC] U.S. Environmental Protection Agency [EPA] National Institutes of Environmental Health Sciences [NIEHS] National Toxicology Program [NTP] U.S. Food and Drug Administration [FDA] Tox21 Assay Overview: Measure of cell viability is critical in the cell-base assay. Analysis of cell viability is necessary for the characterization of cell responses to cytotoxic drugs and environmental stress. A RealTime-Glo MT Cell Viability Assay to monitor cell viability in real time of continues cell culture during 40 hours of compound treatment was used to screen Tox21 10K library compounds in HepG2 cells. The RealTime-Glo MT Cell Viability Assay is a nonlytic, homogeneous, bioluminescent method to measure cell viability in real time using a simple, plate-based method. The assay involves adding NanoLuc luciferase and a cell-permeant prosubstrate to cells in culture. Viable cells reduce the proprietary prosubstrate to generate a substrate for NanoLuc luciferase. This substrate diffuses from cells into the surrounding culture medium, where it is rapidly used by the NanoLuc Enzyme to produce a luminescent signal. The signal correlates with the number of viable cells, making the assay well suited for cytotoxicity studies.
Tox21 Assay Protocol Summary: The mixture of HepG2 cell suspension and reagents were dispensed at 600cells/6 ul/well in 1536-well tissue culture treated black solid bottom plates using a Multidrop dispenser. After the assay plates were incubated at a 37 C/5% CO2 incubator for 5 hours, 23 nL of compounds dissolved in DMSO, positive and negative controls was transferred to the assay plate by a pintool work station. The plates were incubated at 37 C for 40 hours. The luminescence intensity were measured at 0h, 8h, 16h, 24h, 32h and 40h time points using ViewLux plate reader during compound treatment.
% is set by controls: 0 for no effect and ±100 for the full control effect.

Row | Compound | outcome | activity change, negative = cytotoxic
1 | C=CCCCCCCCCC(=O)OCCCC | inactive | 
2 | CCOC(=O)CC1(C)OCC(C)O1 (stereo not given) | inactive | 
3 | CC1CCc2c(N3CCC(O)CC3)c(F)cc3c(=O)c(C(=O)O)cn1c23 (stereo not given) | inactive | 
4 | Cc1c(C(=O)c2c[nH]n(C)c2=O)ccc(S(C)(=O)=O)c1C1=NOCC1 | inactive | 
5 | O=NN(CCCl)C(=O)NC1CCCCC1 | inactive | 
6 | O=C(O)CONC(=O)c1ccccc1 | inactive | 
7 | CC1=NN(c2ccc(S(=O)(=O)O)cc2)C(=O)C1 | inactive | 
8 | CCCCCCCCCCCCCCCCCCOCCO |  | -5.24% [at 15.8 µM]
9 | COC(=O)CCCCC(=O)O | inactive | 
10 | CCC(=O)c1c(O)cc(O)cc1O | inactive | 
11 | CC(=O)CCc1ccc(OC(C)=O)cc1 | inactive | 
12 | O=C(O)c1cc2ccccc2nc1C(=O)O | inactive | 
13 | Cc1ccc(N)cc1S(=O)(=O)O | inactive | 
14 | Cc1cccc(Cl)c1 | inactive | 
15 | CCCCCCCCCCCCCCC(=O)NC(CO)CCCCCCCCCCCCCC (stereo not given) | inactive | 
16 | CC(O)CC(C)O (stereo not given) | inactive | 
17 | COS(=O)(=O)O | inactive | 
18 | C=C(C)C1CC=C(C)C(=O)C1 (stereo not given) | inactive | 
19 | CC1c2ccccc2CN1NC(=O)c1ccc(Cl)c(S(N)(=O)=O)c1 (stereo not given) | inactive | 
20 | CC(=O)O[C@@H]1CC2CCC1(C)C2(C)C (stereo not given in full) | inactive | 

Row | Compound | outcome | activity change, negative = cytotoxic
21 | CCN(CC)CCN | inactive | 
22 | CC(S)C(C)S (stereo not given) | inactive | 
23 | CC(C)OC(=O)OCOP(=O)(CO[C@H](C)Cn1cnc2c(N)ncnc21)OCOC(=O)OC(C)C | inactive | 
24 | ONc1ccccc1 | inactive | 
25 | O=C=NCC1CCCC(CN=C=O)C1 (stereo not given) | inactive | 
26 | c1ccc(B(c2ccccc2)c2ccccc2)cc1 | inactive | 
27 | O=C(O)[C@H](O)c1ccccc1 | inactive | 
28 | C=C(C)[C@@H]1CC=C(C)C(=O)C1 | inactive | 
29 | O=C(CCCl)NCCc1ccccc1 | inactive | 
30 | Cn1nnc2c(C(N)=O)ncn2c1=O | inactive | 
31 | c1ccc(-c2nn[nH]n2)cc1 | inactive | 
32 | CC(C)NCC(O)c1ccc2ccccc2c1 (stereo not given) | inactive | 
33 | NCCOCCN | inactive | 
34 | CC(C)Cn1cnc2c1c(=O)n(C)c(=O)n2C | inactive | 
35 | N#Cc1cscn1 | inactive | 
36 | CN1CCOC(c2ccccc2)c2ccccc2C1 (stereo not given) | inactive | 
37 | CCc1occc(=O)c1O | inactive | 
38 | O=C(NCN1CCOCC1)c1cnccn1 | inactive | 
39 | C[C@H]1[C@@H](c2ccccc2)NC(=O)N1C | inactive | 
40 | CO[C@@]1(NC(=O)Cc2cccs2)C(=O)N2C(C(=O)O)=C(COC(N)=O)CS[C@@H]21 | inactive | 

— PubChem BioAssay (Tox21)
